# RORg inh: blocks mouse ROR gamma transcriptional activity; hit rate 5.4% among 310,000; P51450; Drosophila S2 Gal4-RORgamma UAS-luciferase reporter, 20 h; AID 2551; Potency, µM (highest dose often 53.6 µM), usual class: inhibitors; further: nearly all actives have a fitted effect of over 60% in size
#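 ROR gamma transcriptional activity was tracked as Gal4-UAS luciferase output in stably transfected Drosophila Schneider cells, with compound added 1 hr before 700 uM copper sulfate induction and a 20 hr ambient-temperature incubation.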
# Sfp PPTase inh: blocks B. subtilis Sfp PPTase activity; Q9F4F7; Biochemical Sfp PPTase activity, qHTS; Potency, µM, most hits filed as inhibitors; hit rate 3.5% among 310,000;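 further: the enzyme is Sfp with the accession as filed and its product quenches rhodamine fluorescence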
#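 Step 1, compound plus 15 nM Sfp-PPTase, 15 min, room temperature. Step 2, add rhodamine-CoA (5 uM) and BHQ-2-YbbR (12.5 uM). Step 3, read 525/598 nm fluorescence at 0 and 30 min.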
# PLK1 PBD block: PLK1 (human) polo-box domain binding inhibition; Plk1 PBD binding of FITC phosphopeptide, fluorescence polarization; Potency, µM, usual class: inhibitors; hit rate 2.8% among 360,000; further: series mostly up to about 57 µM; nearly all actives have a fitted effect of over 65% in size
# VP16 counter: Gal4-VP16 reporter inhibition counter-screen. Potency, µM (titrated, usually from 53.6 µM), actives largely listed as inhibitors. Drosophila S2 Gal4-VP16 UAS-luciferase, luminescence, 20 h. hit rate 3.5% among 310,000;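 further: Gal4-VP16 expression switched on by copper sulfate through the metallothionein promoter; nearly all actives have a fitted effect of over 50% in size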
# ALDH1A1 inh: ALDH1A1 (human) enzyme inhibition | P00352 | Purified ALDH1A1, NADH fluorescence, propionaldehyde substrate | Potency, µM (doses to about 75.3 µM), usual class: inhibitors | hit rate 7.3% among 220,000; active means well fitted inhibition curve with a large enough effect, not every such curve was filed as active; inconclusive means small, poorly fitted or top-dose-only effect, or another doubt; inactive means no such curve, though single readings can be large or run the other way
# Target sequence (P00352 whole entry, looked up): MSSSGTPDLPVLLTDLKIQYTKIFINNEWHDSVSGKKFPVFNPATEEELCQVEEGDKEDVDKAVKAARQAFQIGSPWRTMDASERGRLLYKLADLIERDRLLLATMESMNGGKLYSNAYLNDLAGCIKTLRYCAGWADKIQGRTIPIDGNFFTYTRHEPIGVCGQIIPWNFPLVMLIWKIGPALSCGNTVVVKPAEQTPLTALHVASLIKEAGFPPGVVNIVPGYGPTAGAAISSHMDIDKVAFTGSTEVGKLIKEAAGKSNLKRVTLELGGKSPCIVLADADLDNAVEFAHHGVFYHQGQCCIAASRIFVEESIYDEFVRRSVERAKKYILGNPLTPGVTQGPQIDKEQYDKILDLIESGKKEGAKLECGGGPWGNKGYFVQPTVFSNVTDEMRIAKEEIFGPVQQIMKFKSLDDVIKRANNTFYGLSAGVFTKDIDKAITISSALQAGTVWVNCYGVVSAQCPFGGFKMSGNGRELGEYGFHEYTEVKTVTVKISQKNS
# Hits are given with their value; 0 = inactive; ? = inconclusive; - = not tested or not shown; [ ] = remark or other dose. Most compounds without a hit are left out; they make up all but 12% or so of the library. Unless noted, the call rests on the fitted dose curve; in most records, active means well fitted curve in the direction sought with a large enough effect; inconclusive means small, poorly fitted or top-dose-only effect, or another doubt; inactive means no such curve, though single readings can be large; an effect the other way counts as inactive or inconclusive.
SMILES,RORg inh,Sfp PPTase inh,PLK1 PBD block,VP16 counter,ALDH1A1 inh
CC(C)NC(=O)C1(C)CN(S(C)(=O)=O)CC(=O)N1CCc1ccc(O)cc1 (stereo not drawn),-,-,0,-,-
CCCCCCCCCCCCCCCC(=O)NC(C)C,0,0,-,0,0
N#Cc1c(NCc2ccccc2)ccnc1NCc1cccnc1,?,0,0,10µM,0
COc1ccccc1NC(=S)NC(=O)/C=C/c1ccco1,13µM,?,?,20µM,25µM
Cc1ccc(S(=O)(=O)N2[C@@H](c3ccc(C(C)(C)C)cc3)C(C(=O)O)=CC[C@H]2c2ccc(Cl)c(Cl)c2)cc1,-,-,27µM,-,-
Cc1ccc(OCCCCn2ccnc2)c(Cl)c1,11µM,0,0,?,0
CC(O)(c1ccc(F)c(F)c1)c1nc(-c2cccc(C#N)c2)cs1 (stereo not drawn),-,-,0,-,-
CCCc1nc2c(sc3nc4c(cc32)COC(C)(C)C4)c(=O)n1Cc1ccco1,0,28µM,0,0,0.89µM
COc1ccc(NC(=S)c2ccc(N(C)C)cc2)cc1,?,0,?,0,?
O=C(Cc1ccc2c(c1)OCCO2)Nc1cc(C(F)(F)F)ccc1N1CCOCC1,-,-,0,-,-
Cc1cc(C)cc(-n2cc[nH]c2=S)c1,7.1µM,0,0,10µM,0
CCC(C)n1c(SCC(=O)NC2CC2)nc2ccccc2c1=O (stereo not drawn),-,-,0,-,-
O=c1c2cc(NC(=S)NCCN3CCCCCC3)ccc2nc2n1CCCCC2,0,0,0,0,20µM
Cc1cc(C(=O)NC2CCCc3c2cnn3-c2ccc(C)c(C)c2)n(C)n1 (stereo not drawn),?,0,0,0.0079µM,-
CC1=CC(C)(C)N2C(=O)C(=Nc3ccc(O)cc3)c3cccc1c32,0,?,4.7µM,?,-
COc1ccc(/C=N/N2CCN(Cc3ccc(C)cc3)CC2)cc1Br,0[1.91 µM],0,0,0,-
COc1ccc(CCNC(=O)CCCOc2ccc(C)cc2)cc1OC,0,0,24µM,0,28µM
O=C(N/N=C/c1ccncc1)c1ccc(-n2cccc2)cc1,0,0,0,0,0
COc1ccc(-c2nsc3c(N4CCN(S(=O)(=O)c5ccccc5F)CC4)ncnc23)cc1,0,0,0,0,?
COc1ccccc1CNCCS(=O)(=O)NCc1ccccc1,-,-,0,-,-
O=C1c2oc3ccc(Cl)cc3c(=O)c2C(c2ccccn2)N1CCCN1CCOCC1 (stereo not drawn),22.4µM,25.1µM,?,?,7.94µM
CC(C)CNC(=S)NC(=O)c1ccccc1Cl,5µM,0,0,11µM,0
c1ccc2c(c1)CC(N1CCN(c3cccc4c3OCCO4)CC1)C2,0,0,-,0,22µM
Cc1c(C(=O)N2CCOCC2)sc(NC(=O)CCl)c1C#N,12.6µM,0,0,?,-
NS(=O)(=O)c1cc2c(cc1Cl)=NC(CCC(=O)O)=NS=2(=O)O,-,-,-,-,0[13.5 µM]
SMILES,RORg inh,Sfp PPTase inh,PLK1 PBD block,VP16 counter,ALDH1A1 inh
Cc1ccc(C)c(OCCCCn2ccnc2)c1,?,0,0,0,0
CN(C)c1ccc(NC(=O)CCCc2ccccc2)cc1,0,22µM,0,?,?
C=CCn1nc(C(=O)Nc2ccc(OC)cc2)cc1-c1sc(NC(=O)c2ccccc2)nc1C,-,-,0,-,-
COC(=O)c1ccc(C(NC(=O)OCc2ccccc2)/C(F)=C/[C@@H](C)C(=O)NCc2cc(C)on2)cc1 (stereo partly drawn),0,0,-,0,0
Cc1ccc2nsnc2c1NC(=O)Cc1ccc(Cl)cc1,0,0,0,0,?
Cc1nc(-c2ccc(C(=O)Nc3ccccc3F)cc2)cs1,8.91µM,0,0,8.91µM,0
CCOC(=O)CC12CN3CN(C1)CC(CC(=O)OCC)(C3)C2=O,0,0,0,0,0
CCCCCOc1ccc(/C(C)=N/NC2=NCCN2)cc1,?,0,0,0,-
FC(F)C(F)(F)Oc1cccc(-c2n[nH]c(=S)n2Cc2ccccc2)c1,-,-,0,-,-
CC(C)(C)C(=O)Cn1ncc(Br)c(Br)c1=O,?,0,0,0[10 µM],7.9µM
Cc1ccc(Nc2nnc(-c3ccc4c(c3)OCO4)o2)c(C)c1,0,50.1µM,21.2µM,0,18.9µM
CCOC(=O)N1CCN(C(=O)c2cnn3c(C)c(Cc4ccc(C)cc4)c(C)nc23)CC1,0,0,0,0,25µM
Nc1ccccc1C(=O)C[C@H](N)C(=O)O,-,70.8µM,0,-,0
COC(=O)n1c(=O)oc2ccccc21,0,0,0,0,0
Cc1ccccc1OCC(=O)Nc1ccc(C(N)=O)cc1,0,0,0,0,0
CCCn1c(=O)c(C(=O)NCc2cccnc2)c(O)c2ccccc21,0,0,0,0,0
O=C(O)c1n[nH]c2c1CC(C1CCCCC1)CC2 (stereo not drawn),-,-,0,-,-
Nc1nonc1-n1nnc(C(=O)N/N=C/c2cc(Br)cs2)c1-c1ccccc1,6.3µM,0,0,5µM,-
CCOC(=O)N/N=C/c1cn(Cc2ccc(F)cc2)c2ccccc12,0,0,0,0,-
Cc1cc(/C=C(\C#N)C(=O)Nc2ccccc2)c(C)n1-c1ccc(C(=O)O)cc1,?,0,0,0,1µM
CCCCC[C@@H](C)N1C[C@@H](COCc2ccccc2)Oc2cc(N3CCC[C@@H]3CO)ccc2S1(=O)=O,-,-,0,-,-
COCCSc1ccccc1C(=O)NCc1cccnc1,0,?,0,0,0
NS(=O)(=O)c1cccc(NC(=O)c2cc3ccccc3o2)c1,0,0,21µM,0,0
NC(=O)C1CCN(C(=O)CN2CCCc3ccccc32)CC1,0,0,0,0,20µM
O=C(CNC(=S)NC(=O)c1cccc([N+](=O)[O-])c1)c1ccccc1,7.1µM,0,0,13µM,?
SMILES,RORg inh,Sfp PPTase inh,PLK1 PBD block,VP16 counter,ALDH1A1 inh
COc1cc(NC(=O)c2cc3ccccc3cc2O)c(OC)cc1Cl,?,0,0,0,-
CN1CCN(S(=O)(=O)c2cccc(C(=O)Nc3nc(-c4ccccc4)cs3)c2)CC1,0,0,0,0,?
CCOCC(=O)Nc1cccc(Br)c1,0,0,0,0,20µM
CCOCCCNC(=O)c1ccc2c(c1)ncn2-c1cccc(C)c1,0,0,0,0,-
O=[N+]([O-])c1nn(-c2ccc3c(c2)OCCO3)n(O)c1=NC1CCCCCC1,0,0,0,0,14µM
O=C(Nc1nccs1)c1ccc2ccccc2n1,7.08µM,0,0,?,-
O=C(CCCSc1nnnn1-c1ccccc1)c1ccc(F)cc1,?,0,-,0,1.3µM
CCOC(=O)c1c(NC(C)=O)sc(/C(C)=N/Nc2ccc(C(=O)O)cc2)c1C,11µM,0,?,?,-
CC1=C(C(=O)Nc2cccc(C)c2C)C(c2cccs2)NC(=S)N1 (stereo not drawn),0,0,0,0,0
O=C(N/N=C/c1ccco1)c1cccc(N2CCCC2=O)c1,?,0,0,0,0
